Assay [1] can be described thus: Nuclear factor erythroid 2-related factor 2/antioxidant responsive element (Nrf2/ARE) small molecule agonists: qHTS cell viability counter screen in human keratinocytes (AID 1919968; active = well fitted curve in the direction sought with a large enough effect in the repeat runs; an effect the other way counts as inactive or inconclusive; note: nearly all actives have a fitted effect of over 55% in size). In short, it runs like this: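 Measured as CellTiter-Fluor fluorescence, this readout tracks cytotoxicity in the same wells as the ARE-luciferase screen. HaCaT reporter cells (1,500/well) received compounds after a 5 h pre-incubation and were exposed for 23 h.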
In general terms: qHTS replaces the single test concentration by a dilution series.

Assay [2] is described as follows: Nuclear factor erythroid 2-related factor 2/antioxidant responsive element (Nrf2/ARE) small molecule agonists: luciferase reporter gene qHTS assay in human keratinocytes (AID 1919969; note: nearly all actives have a fitted effect of over 35% in size; note: potency is the fitted concentration of half-maximal effect). (In general: In a reporter assay the amount or activity of a reporter protein is the signal.)
Assay [3] deals with Gonadotropin-releasing hormone receptor (Homo sapiens) (UniProt P30968). Kind of assay: Human gonadotropin-releasing hormone receptor (GnRHR) small molecule agonists, calcium flux assay in GnRHR-HEK293 cells (AID 1920063). Note: nearly all actives have a fitted effect of over 35% in size. In short, it runs like this:
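Fluorescence kinetics (480 nm excitation, 540 nm emission; 3 min, 1 s steps) report calcium mobilisation in human GnRHR-HEK293 cells in agonist mode. Dye incubation: 1 h, 37 C.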
(In general: Calcium flux is commonly read through the fluorescence of an indicator in the cells.)

Assay [4] deals with KiSS-1 receptor (Homo sapiens) (UniProt Q969F8). Kind of assay: Human kisspeptin (KISS1R) small molecule agonists, calcium flux assay in KISS1R-HEK293 cells (AID 1920064; active = well fitted curve in the direction sought with a large enough effect in the repeat runs; an effect the other way counts as inactive or inconclusive). In short, it runs like this:
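Measures KISS1R agonism through calcium-sensitive dye fluorescence in stably transfected HEK293 cells, read for 3 min after pin-tool compound delivery; 15-point titrations in triplicate.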

The nature of assay [5]: G protein-coupled receptor (GPCR) small molecule agonists, calcium flux assay: HEK293 wild type cell line counter screen (AID 1920065). The procedure, abridged: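 Readout: fluorescence at 480 nm excitation/540 nm emission, sampled at 1 s intervals for 3 min. Cells had been cultured 18 h, then dye-loaded 1 h at 37 C before compound or ATP addition.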
Assay [6] is described as follows: p53 small molecule agonists, cell-based qHTS assay with human liver microsomes (AID 1963577).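 Note: p53 response element beta-lactamase reporter cells with liver microsomes plus NADPH.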 In short, it runs like this: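 With metabolic activation: human liver microsomes (0.5 mg/mL final) plus NADPH (0.5 mg/mL final) added alongside compounds to p53RE-bla cells; 16 h 37 C exposure; beta-lactamase read by LiveBLAzer fluorescence.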
Assay [7] is described as follows: p53 small molecule agonists, cell-based qHTS assay with rat liver microsomes (AID 1963578). The procedure, abridged: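 Metabolic activation by rat liver microsomes and NADPH, each 0.5 mg/mL final, added right after compounds to p53RE-bla reporter cells (4,000/well, plated 5 h earlier). 16 h at 37 C, then LiveBLAzer substrate for 2 h at room temperature in the dark; fluorescence read-out.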

Assay [8] is described as follows: p53 small molecule agonists, cell-based qHTS assay with human liver microsomes: qHTS cell viability counter screen (AID 1963579). Note: nearly all actives have a fitted effect of over 45% in size. In short, it runs like this: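 Metabolic activation used human liver microsomes and NADPH, both 0.5 mg/mL final, over 16 hours at 37 C on p53RE-bla cells (4,000/well). Cytotoxicity measured by CellTiter-Glo luminescence, 30 min at room temperature.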

Assay [9] can be described thus: p53 small molecule agonists, cell-based qHTS assay with rat liver microsomes: qHTS cell viability counter screen (AID 1963580). Note: nearly all actives have a fitted effect of over 45% in size. The procedure, abridged:
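p53RE-bla HCT-116 cells were exposed 16 h at 37 C to compounds with rat liver microsomes (0.5 mg/mL) and NADPH (0.5 mg/mL). Viability was measured in the same wells as ATP content by CellTiter-Glo luminescence.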

Assay [10] can be described thus: p53 small molecule agonists, cell-based qHTS assay: qHTS cell viability counter screen (AID 1963581). Note: nearly all actives have a fitted effect of over 45% in size. The procedure, abridged: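 In the same plates used for the p53 bla reporter, HCT-116 cells given compounds for 16 h at 37 C received CellTiter-Glo; luminescence was recorded 30 min later at room temperature.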
A short description of assay [11]: p53 small molecule agonists, cell-based qHTS assay (AID 1963582; active = well fitted activation curve with a large enough effect in the signal ratio in the repeat runs, not every such curve was filed as active; the % refers to the signal ratio). The procedure, abridged: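 Compounds are pin-transferred in DMSO onto p53RE-bla cells and incubated 16 h at 37 C. The B/G FRET beta-lactamase substrate is then applied for 2 h at RT and fluorescence recorded.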
For assay [12], the target named is 5-hydroxytryptamine receptor 2A (Homo sapiens) (UniProt P28223). Kind of assay: 5-hydroxytryptamine receptor 2A (HTR2A) small molecule antagonists, cell-based qHTS assay (AID 1963586). Note: nearly all actives have a fitted effect of over 45% in size. The procedure, abridged: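 Antagonist-mode intracellular calcium assay: DOI (4 nM) added after 5 min compound pre-incubation at room temperature to dye-loaded HTR2A-CHO cells. Fluorescence followed for 3 min, sampled every second.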

For assay [13] the target is unchanged. Kind of assay: 5-hydroxytryptamine receptor 2A (HTR2A) small molecule agonists, cell-based qHTS assay (AID 1963587). Note: nearly all actives have a fitted effect of over 30% in size. In short, it runs like this:
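CHO cells stably expressing human HTR2A, plated 18 h, loaded with calcium dye 1 h at 37 C. Agonist mode: compounds added and intracellular calcium fluorescence recorded kinetically for 2 min at 1 sec intervals.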

Assay [14] concerns the target Muscarinic acetylcholine receptor M1 (Homo sapiens) (UniProt P11229). Kind of assay: Cholinergic receptor muscarinic 1 (CHRM1) small molecule antagonists, cell-based qHTS assay (AID 1963588). Note: nearly all actives have a fitted effect of over 40% in size. Note: potency is the fitted concentration of half-maximal effect. The procedure, abridged:
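CHRM1-CHO calcium-flux assay, antagonist mode. Cells were seeded 18 h, dye-loaded 1 h at 37 C and given compound for 5 min at RT, then acetylcholine was added at 50nM. FDSS fluorescence was read 3 min; 15 concentrations, three runs.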

Assay [15] shares this target. Kind of assay: Cholinergic receptor muscarinic 1 (CHRM1) small molecule agonists, cell-based qHTS assay (AID 1963589). Note: nearly all actives have a fitted effect of over 35% in size. The procedure, abridged: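 Each compound was tested at 15 concentrations across three independent runs on dye-loaded CHO cells stably expressing human CHRM1, reading intracellular calcium fluorescence kinetically at 1 sec intervals.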
A short description of assay [16]: cAMP Responsive Elements (CRE) small molecule agonists, cell-based qHTS assay (AID 1963590). In short, it runs like this:
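Cell line: CRE-bla HEK 293T; medium DMEM/10% dialyzed FBS/0.1 mM NEAA/1 mM pyruvate/25 mM HEPES; 3 h compound exposure; beta-lactamase FRET readout after 2 h substrate loading at RT.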

Assay [17] can be described thus: cAMP Responsive Elements (CRE) small molecule antagonists, cell-based qHTS assay (AID 1963591; active = well fitted inhibition curve with a large enough effect in the signal ratio in the repeat runs, not every such curve was filed as active; the % refers to the signal ratio). In short, it runs like this: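 Inhibition of NKH477-driven (0.25 uM final) CRE-beta-lactamase signal in HEK293T cells, 3 h compound exposure at 37 °C, detected by FRET substrate fluorescence.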
Assay [18] has as its target Beta-2 adrenergic receptor (Homo sapiens) (UniProt P07550). Kind of assay: Adrenergic beta2 receptor (ADRB2) small molecule antagonists, cell-based qHTS assay (AID 1963592). Note: series mostly up to about 92 µM; nearly all actives have a fitted effect of over 50% in size. In short, it runs like this:
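Cells (CHO, stable ADRB2 overexpression) incubated 18-20hr at 37C; compounds added from DMSO; agonist mix (1nM isoproterenol, 100uM IBMX, 25uM Ro-20-1724) added; 0.5hr RT; d2-cAMP and anti-cAMP-cryptate added; 1hr RT; 665/615 nm read.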

Assay [19] deals with D(2) dopamine receptor (Homo sapiens) (UniProt P14416). Kind of assay: Dopamine D2 receptor (DRD2) small molecule agonists, cell-based qHTS assay (AID 1963594). Note: nearly all actives have a fitted effect of over 35% in size. The procedure, abridged:
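HEK293 cells stably expressing human DRD2, pre-treated with PDE inhibitor Ro20-1724 (0.1 mM final) and compound 10 min at room temperature, then stimulated with NKH477 (200nM […]) for 30 min. cAMP read by HTRF (665/620 nm).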

Assay [20] shares this target. Kind of assay: Dopamine D2 receptor (DRD2) small molecule antagonists, cell-based qHTS assay (AID 1963595; active = well fitted inhibition curve with a large enough effect in the signal ratio in the repeat runs, with a control signal flat; the % refers to the signal ratio). In short, it runs like this: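 Cells were plated and grown for 24 h at 37 °C. Ro20-1724 (0.1 mM final) went in first, then compound for 10 min. NKH477 (200 nM) with quinpirole (12 nM) followed for 30 min at RT, then HTRF detection reagents for 1 h.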

Structures are written as SMILES. Results filed as inconclusive are left out. The source made the active and inactive calls. Unless noted, calls come from the whole dose curve.

Sequence of Gonadotropin-releasing hormone receptor (Homo sapiens) (P30968 whole entry, looked up): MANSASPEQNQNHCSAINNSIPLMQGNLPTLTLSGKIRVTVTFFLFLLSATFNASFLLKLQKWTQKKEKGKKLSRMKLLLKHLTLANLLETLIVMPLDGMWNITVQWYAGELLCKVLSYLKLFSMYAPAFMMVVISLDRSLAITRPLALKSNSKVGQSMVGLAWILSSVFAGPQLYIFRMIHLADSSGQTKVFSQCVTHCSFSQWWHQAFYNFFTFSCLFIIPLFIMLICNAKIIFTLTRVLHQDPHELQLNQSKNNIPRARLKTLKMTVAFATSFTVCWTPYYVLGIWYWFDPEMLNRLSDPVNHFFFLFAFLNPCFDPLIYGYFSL
Sequence of Beta-2 adrenergic receptor (Homo sapiens) (P07550 whole entry, looked up): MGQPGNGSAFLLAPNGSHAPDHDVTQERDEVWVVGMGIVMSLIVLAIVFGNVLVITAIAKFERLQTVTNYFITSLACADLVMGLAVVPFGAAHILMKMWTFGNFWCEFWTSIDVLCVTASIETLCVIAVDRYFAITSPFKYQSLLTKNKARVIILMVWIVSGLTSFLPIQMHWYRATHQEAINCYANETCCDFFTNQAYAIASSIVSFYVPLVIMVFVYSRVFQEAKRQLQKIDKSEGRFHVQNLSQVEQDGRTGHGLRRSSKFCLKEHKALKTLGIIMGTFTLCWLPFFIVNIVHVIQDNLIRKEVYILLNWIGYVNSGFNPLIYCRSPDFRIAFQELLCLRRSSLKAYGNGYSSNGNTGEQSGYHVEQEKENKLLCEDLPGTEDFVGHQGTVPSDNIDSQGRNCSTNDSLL
Sequence of D(2) dopamine receptor (Homo sapiens) (P14416 whole entry, looked up): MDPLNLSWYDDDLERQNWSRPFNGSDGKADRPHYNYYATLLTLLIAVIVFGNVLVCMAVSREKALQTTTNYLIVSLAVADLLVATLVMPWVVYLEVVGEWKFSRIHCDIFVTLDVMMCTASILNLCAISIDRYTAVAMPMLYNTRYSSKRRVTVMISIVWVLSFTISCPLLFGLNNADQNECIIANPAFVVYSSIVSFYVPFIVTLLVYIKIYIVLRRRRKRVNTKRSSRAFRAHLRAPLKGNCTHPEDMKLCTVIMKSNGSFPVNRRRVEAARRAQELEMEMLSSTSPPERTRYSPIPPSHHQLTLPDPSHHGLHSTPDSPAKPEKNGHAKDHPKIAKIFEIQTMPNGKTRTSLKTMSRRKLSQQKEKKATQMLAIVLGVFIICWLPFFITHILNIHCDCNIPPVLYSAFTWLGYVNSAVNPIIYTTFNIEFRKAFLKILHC
Sequence of KiSS-1 receptor (Homo sapiens) (Q969F8 whole entry, looked up): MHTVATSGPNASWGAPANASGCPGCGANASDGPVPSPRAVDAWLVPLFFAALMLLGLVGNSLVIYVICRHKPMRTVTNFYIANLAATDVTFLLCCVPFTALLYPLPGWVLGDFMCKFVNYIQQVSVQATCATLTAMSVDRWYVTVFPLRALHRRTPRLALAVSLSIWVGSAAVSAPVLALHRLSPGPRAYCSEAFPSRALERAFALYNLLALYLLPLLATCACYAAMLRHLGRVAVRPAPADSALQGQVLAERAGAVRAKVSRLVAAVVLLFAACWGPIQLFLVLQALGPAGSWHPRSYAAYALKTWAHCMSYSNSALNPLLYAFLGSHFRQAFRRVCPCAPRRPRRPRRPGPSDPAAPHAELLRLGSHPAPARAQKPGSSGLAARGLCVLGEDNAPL
Sequence of Muscarinic acetylcholine receptor M1 (Homo sapiens) (P11229 whole entry, looked up): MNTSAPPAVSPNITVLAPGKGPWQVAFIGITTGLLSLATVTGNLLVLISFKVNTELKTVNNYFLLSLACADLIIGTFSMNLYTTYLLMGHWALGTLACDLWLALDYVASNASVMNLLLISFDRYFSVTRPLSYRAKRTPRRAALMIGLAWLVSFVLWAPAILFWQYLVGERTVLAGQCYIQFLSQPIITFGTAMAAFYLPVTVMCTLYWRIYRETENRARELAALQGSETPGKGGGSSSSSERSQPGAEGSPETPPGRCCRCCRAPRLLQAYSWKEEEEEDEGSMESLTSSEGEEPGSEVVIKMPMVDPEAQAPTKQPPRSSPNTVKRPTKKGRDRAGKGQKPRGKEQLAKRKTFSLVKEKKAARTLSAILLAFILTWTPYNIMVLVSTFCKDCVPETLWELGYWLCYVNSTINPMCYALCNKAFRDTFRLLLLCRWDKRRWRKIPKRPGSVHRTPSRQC
Sequence of 5-hydroxytryptamine receptor 2A (Homo sapiens) (P28223 whole entry, looked up): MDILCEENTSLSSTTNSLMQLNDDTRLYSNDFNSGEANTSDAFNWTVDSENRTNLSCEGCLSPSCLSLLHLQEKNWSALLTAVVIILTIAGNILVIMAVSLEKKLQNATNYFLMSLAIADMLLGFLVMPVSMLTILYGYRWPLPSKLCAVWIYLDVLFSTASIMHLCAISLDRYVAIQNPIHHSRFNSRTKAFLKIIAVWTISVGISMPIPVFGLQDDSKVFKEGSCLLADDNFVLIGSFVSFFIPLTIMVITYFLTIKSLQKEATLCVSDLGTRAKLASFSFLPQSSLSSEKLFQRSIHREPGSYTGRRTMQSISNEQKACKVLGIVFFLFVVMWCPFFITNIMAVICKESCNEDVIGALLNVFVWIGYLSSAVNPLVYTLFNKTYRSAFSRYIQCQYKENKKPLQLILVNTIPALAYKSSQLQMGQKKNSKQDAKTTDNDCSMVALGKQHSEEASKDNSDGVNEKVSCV

Regarding `CC(C)[N+](C)(CCC(C(N)=O)(c1ccccc1)c1ccccc1)C(C)C`, the Potency entry in assay [1], in assay [2], in [3], in assay [4], in assay [5] and in [6] was “inactive” throughout. Also, the Potency entry in [7], in assay [8], in assay [9], in assay [10], in assay [11] and in assay [12] was “inactive” throughout. Moreover, the Potency result in assay [13], in assay [15], in assay [16], in assay [17], in assay [18] and in assay [19] was “inactive” in each case. Besides, the Potency entry in [20] was “inactive”. Moreover, in [14], the Potency was 0.0023 µM (active).
Take `C[N+]1(C)CCCCC1`: the Potency result in assay [1], in assay [2], in [3], in assay [4], in [5] and in [6] was “inactive” each time. Moreover, the Potency entry in assay [7], in [8], in assay [9], in assay [10], in assay [11] and in [12] was “inactive” in each case. For the same compound, the Potency entry in assay [13], in [14], in assay [15], in assay [16], in assay [17] and in [18] was “inactive” throughout. Further, the Potency entry in [19] and in assay [20] was “inactive” each time.
As to `Cc1ccc(Cl)c(O)c1`, the Potency entry in [1], in [2], in [3], in assay [4], in [5] and in [6] was “inactive” throughout. Also, the Potency result in assay [7], in assay [8], in [9], in assay [10], in [11] and in assay [12] was “inactive” in each case. In addition, the Potency entry in assay [13], in assay [14], in assay [15], in assay [16], in assay [17] and in assay [18] was “inactive” each time. Besides, the Potency entry in assay [19] and in [20] was “inactive” each time.
As to `COCC(=O)N(c1c(C)cccc1C)[C@H](C)C(=O)OC`, the Potency entry in assay [1], in assay [2], in [3], in [4], in assay [5] and in assay [6] was “inactive” in each case. The Potency result in assay [7], in [8], in assay [9], in assay [10], in [11] and in [12] was “inactive” in each case. Besides, the Potency result in assay [13], in [14], in [15], in [16], in assay [17] and in [18] was “inactive” each time. For the same compound, the Potency result in assay [19] and in assay [20] was “inactive” in each case.
`Nc1ccc(-c2ccccc2)cc1`: the Potency result in assay [1], in assay [3], in assay [4], in [5], in assay [6] and in assay [7] was “inactive” each time. The Potency result in [8], in assay [9], in assay [10], in assay [11], in assay [12] and in assay [13] was “inactive” throughout. Moreover, the Potency result in assay [14], in [15], in assay [16], in assay [17], in [18] and in assay [20] was “inactive” in each case. Further, the Potency in assay [2] was 13.7 µM (active).
For `Cc1ccc(N)cc1C`, the Potency entry in [1], in assay [3], in [4], in [5], in assay [6] and in assay [7] was “inactive” in each case. Further, the Potency entry in assay [8], in assay [9], in assay [10], in assay [11], in assay [12] and in assay [13] was “inactive” each time. Moreover, the Potency result in assay [14], in [15], in assay [16], in assay [17], in assay [18] and in [20] was “inactive” each time. In assay [2], the Potency was 9.77 µM (active).
`Nc1ccc(-c2ccc(N)cc2)cc1`: the Potency entry in [1], in [2], in assay [3], in assay [4], in assay [5] and in [6] was “inactive” throughout. Also, the Potency entry in assay [7], in [8], in assay [9], in assay [10], in assay [11] and in [12] was “inactive” throughout. The Potency result in [13], in assay [14], in [15], in [16], in assay [17] and in assay [18] was “inactive” throughout. Also, the Potency entry in assay [19] and in [20] was “inactive” throughout.
As for `O=C(NCNC(=O)NC1C(=O)NC(=O)N1CO)NC1C(=O)NC(=O)N1CO` (stereo not drawn), the Potency result in assay [1], in assay [2], in assay [3], in [4], in assay [5] and in [6] was “inactive” in each case. Moreover, the Potency result in [7], in assay [8], in assay [9], in [10], in assay [11] and in assay [12] was “inactive” throughout. The Potency result in assay [13], in assay [14], in [15], in [16], in assay [17] and in [18] was “inactive” each time. The Potency entry in assay [19] and in assay [20] was “inactive” each time.

The record behind these values is PubChem BioAssay (Tox21).
